PubChem BioAssay AID1159580 (chemical genetic matrix, 2015)
Hit rate of the full screen: of about 5,500 compounds, about 2,000 (36%) were called active. Inconclusive results (about 18%) are left out. Rule as the data show it: active = normalized growth mostly below about 0.91 (no sharp cut-off); inconclusive = no clear call, values can overlap the other calls; inactive = mostly above about 0.92. The list shows a part of the results.

Assay: chemical genetic growth profiling, strain panel (AID 1159580);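 also: tested at 20 µM; growth read once vehicle control cultures reached saturation at 30 °C; 1 = growth at the plate median or of vehicle wells; lower values mean less growth of the strain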
Settings: growth OD

Measured: normalized growth

COC(=O)c1c(OC)cc2c(c1C)Oc1c(Cl)c(O)c(Cl)c(C)c1C(=O)O2
active: S. cerevisiae deletion strains, locus YKL190W, strain CNB1, active compounds read low 0.911 | S. cerevisiae deletion strains, locus YMR263W, strain SAP30, active compounds read low 0.882 | S. cerevisiae deletion strains, locus YNL307C, strain MCK1, active compounds read low 0.838 | S. cerevisiae deletion strains, locus YPL241C, strain CIN2, active compounds read low 0.913 | S. cerevisiae deletion strains, locus YPR163C, strain tif3, active compounds read low 0.901
inactive: S. cerevisiae deletion strains, locus YJR075W, strain HOC1, active compounds read low 0.893 | S. cerevisiae deletion strains, locus YKL009W, strain mrt4, active compounds read low 0.975 | S. cerevisiae deletion strains, locus YKL068W, active compounds read low 0.976 | S. cerevisiae deletion strains, locus YKL085W, strain MDH1 (second series), active compounds read low 0.979 | S. cerevisiae deletion strains, locus YKL085W, strain MDH1, active compounds read low 0.979 | S. cerevisiae deletion strains, locus YKL160W, strain elf1, active compounds read low 0.993 | S. cerevisiae deletion strains, locus YKR001C, strain vps1, active compounds read low 0.949 | S. cerevisiae deletion strains, locus YKR026C, strain gcn3, active compounds read low 0.977 | S. cerevisiae deletion strains, locus YKR091W, strain srl3, active compounds read low 0.986 | S. cerevisiae deletion strains, locus YLL001W, strain dnm1, active compounds read low 0.979 | S. cerevisiae deletion strains, locus YLL026W, active compounds read low 0.983 | S. cerevisiae deletion strains, locus YLL041C, strain sdh2, active compounds read low 0.978 | S. cerevisiae deletion strains, locus YLR027C, strain aat2, active compounds read low 0.991 | S. cerevisiae deletion strains, locus YLR039C, strain RIC1, active compounds read low 0.796 | S. cerevisiae deletion strains, locus YLR058C, strain SHM2, active compounds read low 0.919 | S. cerevisiae deletion strains, locus YLR102C, strain apc9, active compounds read low 0.927 | S. cerevisiae deletion strains, locus YLR113W, strain HOG1, active compounds read low 0.968 | S. cerevisiae deletion strains, locus YLR221C, strain rsa3, active compounds read low 0.982 | S. cerevisiae deletion strains, locus YLR258W, strain gsy2, active compounds read low 0.992 | S. cerevisiae deletion strains, locus YLR262C, strain YPT6 (second series), active compounds read low 0.927 | S. cerevisiae deletion strains, locus YLR262C, strain YPT6, active compounds read low 0.795 | S. cerevisiae deletion strains, locus YLR268W, strain sec22, active compounds read low 0.905 | S. cerevisiae deletion strains, locus YLR320W, strain mms22, active compounds read low 0.964 | S. cerevisiae deletion strains, locus YLR330W, strain CHS5, active compounds read low 0.929 | S. cerevisiae deletion strains, locus YLR342W, strain FKS1 (second series), active compounds read low 0.927 | S. cerevisiae deletion strains, locus YLR342W, strain FKS1, active compounds read low 0.986 | S. cerevisiae deletion strains, locus YLR357W, strain rsc2, active compounds read low 1.05 | S. cerevisiae deletion strains, locus YLR370C, strain arc18, active compounds read low 0.984 | S. cerevisiae deletion strains, locus YLR371W, strain rom2, active compounds read low 0.976 | S. cerevisiae deletion strains, locus YLR384C, strain iki3, active compounds read low 0.994 | S. cerevisiae deletion strains, locus YLR418C, strain cdc73, active compounds read low 0.863 | S. cerevisiae deletion strains, locus YML016C, strain PPZ1, active compounds read low 0.936 | S. cerevisiae deletion strains, locus YML032C, strain rad52, active compounds read low 0.96 | S. cerevisiae deletion strains, locus YML120C, strain ndi1, active compounds read low 0.973 | S. cerevisiae deletion strains, locus YML124C, strain tub3, active compounds read low 0.945 | S. cerevisiae deletion strains, locus YMR058W, strain fet3, active compounds read low 0.982 | S. cerevisiae deletion strains, locus YMR078C, strain ctf18, active compounds read low 0.935 | S. cerevisiae deletion strains, locus YMR125W, strain sto1, active compounds read low 1.01 | S. cerevisiae deletion strains, locus YMR129W, active compounds read low 1.01 | S. cerevisiae deletion strains, locus YMR205C, strain PFK2, active compounds read low 0.989 | S. cerevisiae deletion strains, locus YMR223W, strain ubp8, active compounds read low 0.947 | S. cerevisiae deletion strains, locus YMR231W, strain pep5, active compounds read low 0.993 | S. cerevisiae deletion strains, locus YMR307W, strain GAS1, active compounds read low 0.869 | S. cerevisiae deletion strains, locus YNL067W, strain RPL9B, active compounds read low 0.895 | S. cerevisiae deletion strains, locus YNL071W, strain lat1, active compounds read low 0.982 | S. cerevisiae deletion strains, locus YNL128W, strain TEP1, active compounds read low 0.89 | S. cerevisiae deletion strains, locus YNL153C, strain GIM3, active compounds read low 0.909 | S. cerevisiae deletion strains, locus YNL183C, strain NPR1, active compounds read low 0.9 | S. cerevisiae deletion strains, locus YNL209W, strain ssb2, active compounds read low 0.996 | S. cerevisiae deletion strains, locus YNL233W, strain BNI4, active compounds read low 0.938 | S. cerevisiae deletion strains, locus YNL248C, strain rpa49, active compounds read low 1.02 | S. cerevisiae deletion strains, locus YNL250W, strain rad50, active compounds read low 0.986 | S. cerevisiae deletion strains, locus YNL271C, strain bni1, active compounds read low 0.985 | S. cerevisiae deletion strains, locus YNL298W, strain CLA4, active compounds read low 0.977 | S. cerevisiae deletion strains, locus YNL322C, strain KRE1 (second series), active compounds read low 0.997 | S. cerevisiae deletion strains, locus YNL322C, strain KRE1, active compounds read low 0.937 | S. cerevisiae deletion strains, locus YNR049C, strain mso1, active compounds read low 0.994 | S. cerevisiae deletion strains, locus YNR052C, strain pop2, active compounds read low 0.948 | S. cerevisiae deletion strains, locus YOL006C, strain TOP1, active compounds read low 0.757 | S. cerevisiae deletion strains, locus YOL012C, strain htz1 0.865 | S. cerevisiae deletion strains, locus YOL147C, strain pex11, active compounds read low 0.946 | S. cerevisiae deletion strains, locus YOR001W, strain rrp6, active compounds read low 1.01 | S. cerevisiae deletion strains, locus YOR061W, strain CKA2, active compounds read low 0.892 | S. cerevisiae deletion strains, locus YOR069W, strain VPS5, active compounds read low 0.953 | S. cerevisiae deletion strains, locus YOR070C, strain gyp1, active compounds read low 0.984 | S. cerevisiae deletion strains, locus YOR080W, strain dia2, active compounds read low 0.992 | S. cerevisiae deletion strains, locus YOR083W, strain WHI5, active compounds read low 0.997 | S. cerevisiae deletion strains, locus YOR106W, strain vam3, active compounds read low 1.01 | S. cerevisiae deletion strains, locus YOR136W, strain idh2, active compounds read low 0.943 | S. cerevisiae deletion strains, locus YOR144C, strain elg1, active compounds read low 0.947 | S. cerevisiae deletion strains, locus YOR184W, strain ser1, active compounds read low 0.918 | S. cerevisiae deletion strains, locus YOR231W, strain MKK1, active compounds read low 0.927 | S. cerevisiae deletion strains, locus YOR265W, strain rbl2, active compounds read low 0.989 | S. cerevisiae deletion strains, locus YOR270C, strain vph1, active compounds read low 0.927 | S. cerevisiae deletion strains, locus YOR290C, strain snf2, active compounds read low 0.995 | S. cerevisiae deletion strains, locus YOR316C, strain cot1, active compounds read low 0.933 | S. cerevisiae deletion strains, locus YPL051W, strain arl3, active compounds read low 0.98 | S. cerevisiae deletion strains, locus YPL055C, strain LGE1, active compounds read low 0.864 | S. cerevisiae deletion strains, locus YPL078C, strain atp4, active compounds read low 0.982 | S. cerevisiae deletion strains, locus YPL106C, strain sse1, active compounds read low 1.03 | S. cerevisiae deletion strains, locus YPL240C, strain hsp82, active compounds read low 0.979 | S. cerevisiae deletion strains, locus YPL256C, strain CLN2, active compounds read low 0.938 | S. cerevisiae deletion strains, locus YPR119W, strain clb2, active compounds read low 0.937 | S. cerevisiae deletion strains, locus YPR141C, strain kar3, active compounds read low 0.968 | S. cerevisiae deletion strains, locus YPR167C, strain met16, active compounds read low 0.927 | S. cerevisiae deletion strains, strain wtn01, active compounds read low 0.936 | S. cerevisiae strains, strain wild type, active compounds read low 0.915
